The source made the active and inactive calls. How the source made its calls: active means hit-call score of the fitted dose curve at least 0.9, where 1 is the maximum; inactive means score below 0.9.

This assay in a line: Tanguay_ZF_120hpf_EDEM: Oregon State University Tanguay Lab 120 Hour Post-fertilization zebrafish Assay for Edema Malformation (AID 2284400). The protocol: Tanguay_ZF_120hpf is a whole embryo, multiplexed endpoint assay using zebrafish larvae exposed for 120 hours post fertilization on a 96-well plate.Tanguay_ZF_120hpf_EDEM is one of one assay component(s) measured or calculated from the Tanguay_ZF_120hpf assay. It is designed to make measurements of zebrafish development as detected with brightfield microscopy of developing zebrafish embryos.Data from the assay component Tanguay_ZF_120hpf_EDEM was analyzed into 1 assay endpoints. This assay endpoint, Tanguay_ZF_120hpf_EDEM, was analyzed in the positive analysis fitting direction relative to DMSO as the negative control and baseline of activity. Using a type of morphology reporter, gain-of-signal activity can be used to understand changes in developmentals as they relate to the whole embryo. To generalize the intended target to other relatable targets, this assay endpoint is annotated to the zebrafish development intended target family, where the subfamily is embryonic edema.
Zebrafish husbandry: Tropical 5D wild-type adult zebrafish were housed in at an approximate density of 1000 per 100 gallon tank at the Sinnhuber Aquatic Research Laboratory, Oregon State University, Corvallis, OR. Each tank was kept at standard laboratory conditions of 28C on a 14-h light/10-h dark photoperiod in fish water consisting of reverse osmosis water supplemented with a commercially available salt (Instant Ocean). Spawning funnels were placed into the tanks the night prior, and embryos were collected and staged. To increase bioavailability, the chorion was enzymatically removed using pronase (63.6mg/ml, >/= 3.5U/mg, Sigma-Aldrich: P5147) at 4 hours post fertilization (hpf) using a custom automated dechorionator.Chemical exposures: Six hpf dechorionated embryos were placed 1 embryo per well in a 96-well plate prefilled with 90 ul of EM using automated embryo placement systems (AEPS). Ten microliters of each row of dilution plate 2 was added to 2 exposure plates. The final DMSO concentration used was 0.64% (vol/vol). Thirty-two embryos were also exposed to 5uM trimethyltin chloride (positive control). Plates were sealed to prevent evaporation and foil covered to reduce light exposure and kept in a 28C incubator. Embryos were statically exposed until 120 hpf. At 24 hpf, embryos were assessed for photomotor response using a custom photomotor response analysis tool (PRAT) and for developmental toxicity endpoints (MO24: mortality at 24 hpf, DP: developmental progression, SM: spontaneous movement, and NC: notochord distortion). At 120 hpf, locomotor activity was measured using Viewpoint Zebralab and assessed for 13 endpoints. Zebrafish acquisition and analysis program (ZAAP), a custom program designed to inventory, acquire, and manage zebrafish data, was used to collect developmental endpoints as either present or absent (i.e., binary responses were recorded). If mortality occurred for an embryo (at either 24 or 120 hpf), the non-mortality endpoints were not measured.
For `C[Si](C)(C)C(F)(F)C(F)(F)C(F)(F)F`, the compound was classed as inactive.

As to `FC(F)=C(F)C(F)(F)C(F)(F)C(F)(F)C(F)(F)C(F)(F)C(F)(F)F`, the compound was classed as inactive.

`O=C(Cl)C(F)(F)C(F)(F)C(F)(F)C(=O)Cl`: the outcome was inactive.

In the case of `FC(F)(F)C(F)(F)C(F)(F)C(F)(F)C(F)(F)C(F)(F)I`, the compound was called inactive.

For the compound `FC(F)(F)COC(OCC(F)(F)F)OCC(F)(F)F`, the compound was classed as inactive.

In the case of `FC(F)C(F)(F)COCC1CO1` (stereo not given), the outcome was inactive.

Consider `OCCC(F)(F)C(F)(F)C(F)(F)C(F)(F)F`, for which the call was inactive.

Take `OC(O)(C(F)C(O)(O)C(F)(F)F)C(F)(F)F`: the AC50 was 66.9 µM (active).

Consider `NCC(F)(F)C(F)(F)C(F)(F)C(F)(F)F`, for which the compound was classed as inactive.

Turning to `O=S(=O)(O)CCC(F)(F)C(F)(F)C(F)(F)C(F)(F)C(F)(F)C(F)(F)F`, the result was inactive.

For the origin of these results see PubChem BioAssay (EPA / NIEHS).
